# Laboratory results taken from PubChem BioAssay.
# Where “and” joins values, the source holds several entries; their conditions need not be identical. Equal values may be shown once. Some structures have more than one record in an assay (separate samples or runs), and their calls can disagree. Calls of active or inactive are those of the source.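 Rule for the calls: active = thallium flux through the channel raised or lowered by more than 3 SD from vehicle-only wells, actives on both sides; inactive = the rest.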
# System: R275C/beta4
# Test: BK channel mutant inhibitors and activators – cell-based, U2OS BacMam, thallium flux, beta subunits, selectivity assay, profiling panel (AID 1259406);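 note: initial slope of Thallos dye fluorescence rise after thallium is added; log ratio against the mean of 0.3% DMSO vehicle wells on the same plate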
# Conditions: U2OS BacMam BK variants, at 30 µM
row,Compound,log fold change Tl+ flux
1,O=c1[nH]cc(F)c(=O)[nH]1,-0.0876 (inactive)
2,CCc1nc(N)nc(N)c1-c1ccc(Cl)cc1,-0.00455 (inactive)
3,CCc1cccc2c3c([nH]c12)C(CC)(CC(=O)O)OCC3 (stereo not drawn),0.0823 (inactive)
4,Nc1ncn([C@@H]2O[C@H](CO)[C@@H](O)[C@H]2O)c(=O)n1,0.000291 (inactive)
5,Cc1ccccc1C(OCCN(C)C)c1ccccc1 (stereo not drawn),0.0108 (inactive) and 0.0539 (inactive)
6,Cc1ccc(C)c(OCCCC(C)(C)C(=O)O)c1,-0.0122 (inactive)
7,NC(=O)c1cnccn1,-0.0116 (inactive)
8,CCCCCCNC(=O)n1cc(F)c(=O)[nH]c1=O,-0.000915 (inactive)
9,COC1=CC(=O)C[C@@H](C)[C@]12Oc1c(Cl)c(OC)cc(OC)c1C2=O,-0.0288 (inactive)
10,Cc1ncc([N+](=O)[O-])n1CC(C)O (stereo not drawn),-0.0387 (inactive)
11,N[C@@H](C(=O)N[C@@H]1C(=O)N2C(C(=O)O)=C(Cl)CS[C@H]12)c1ccccc1,-0.0176 (inactive)
12,CO[C@@]1(NC(=O)Cc2cccs2)C(=O)N2C(C(=O)O)=C(COC(N)=O)CS[C@@H]21,0.0012 (inactive)
13,OCCN1CCN(CCCN2c3ccccc3Sc3ccc(C(F)(F)F)cc32)CC1,0.23 (active)
14,CN(C)CCOC(c1ccc(Cl)cc1)c1ccccn1 (stereo not drawn),0.0288 (inactive)
15,Cc1onc(-c2c(Cl)cccc2Cl)c1C(=O)N[C@@H]1C(=O)N2[C@@H]1SC(C)(C)[C@@H]2C(=O)O,-0.0254 (inactive)
16,COc1cc2nc(N(C)CCCNC(=O)C3CCCO3)nc(N)c2cc1OC (stereo not drawn),-0.0149 (inactive)
17,NS(=O)(=O)c1cc(C2(O)NC(=O)c3ccccc32)ccc1Cl (stereo not drawn),-0.0855 (inactive)
18,CN(C)CCc1c[nH]c2ccc(C[C@H]3COC(=O)N3)cc12,0.00246 (inactive)
19,Cc1ccc(-c2cc(C(F)(F)F)nn2-c2ccc(S(N)(=O)=O)cc2)cc1,-0.00588 (inactive)
20,CN[C@H]1CC[C@@H](c2ccc(Cl)c(Cl)c2)c2ccccc21,0.997 (active) and 0.996 (active)

row,Compound,log fold change Tl+ flux
1,O=S(=O)(O)CCS,0.0195 (inactive)
2,C/C=C/C(=O)N(CC)c1ccccc1C,-0.00282 (inactive)
3,COc1ccc(OC)c(C(O)CNC(=O)CN)c1 (stereo not drawn),0.00841 (inactive)
4,Cn1cnc([N+](=O)[O-])c1Sc1ncnc2nc[nH]c12,-0.0246 (inactive)
5,c1ccc2[nH]c(-c3cscn3)nc2c1,-0.00629 (inactive)
6,CCCNCC(O)COc1ccccc1C(=O)CCc1ccccc1 (stereo not drawn),0.153 (active)
7,NC(=O)N1c2ccccc2CC(=O)c2ccccc21,-0.00127 (inactive)
8,Cc1cn([C@H]2C[C@H](N=[N+]=[N-])[C@@H](CO)O2)c(=O)[nH]c1=O,0.00485 (inactive)
9,CN(CCOc1ccc(CC2SC(=O)NC2=O)cc1)c1ccccn1 (stereo not drawn),0.0706 (inactive) and 0.0705 (inactive)
10,COc1ccccc1OCC(O)COC(N)=O (stereo not drawn),0.0404 (inactive)
11,OC(CCN1CCCC1)(c1ccccc1)C1CCCCC1 (stereo not drawn),0.068 (inactive)
12,O=C1C(CCS(=O)c2ccccc2)C(=O)N(c2ccccc2)N1c1ccccc1 (stereo not drawn),-0.0311 (inactive)
13,COC(=O)Nc1nc2ccc(C(=O)c3ccccc3)cc2[nH]1,-0.0663 (inactive)
14,CCn1cc(C(=O)O)c(=O)c2cc(F)c(N3CCN(C)CC3)cc21,0.00214 (inactive)
15,CN1CCCC(n2nc(Cc3ccc(Cl)cc3)c3ccccc3c2=O)CC1 (stereo not drawn),0.0595 (inactive)
16,NCc1ccc(S(N)(=O)=O)cc1,-0.0166 (inactive)
17,Clc1ccc2c(c1)C(N1CCNCC1)=Nc1ccccc1O2,0.0104 (inactive)
18,CC(C)(C)NCC(O)COc1cccc2c1C[C@H](O)[C@H](O)C2 (stereo partly drawn),-0.0328 (inactive)
19,NS(=O)(=O)c1cc2c(cc1Cl)NC=NS2(=O)=O,0.0288 (inactive)

# System: R275C/Slo1WT/beta2
# Test: as above
# Conditions: U2OS BacMam BK variants, at 30 µM
row,Compound,log fold change Tl+ flux
1,O=c1[nH]cc(F)c(=O)[nH]1,0.0575 (inactive)
2,CCc1nc(N)nc(N)c1-c1ccc(Cl)cc1,-0.0705 (inactive)
3,CCc1cccc2c3c([nH]c12)C(CC)(CC(=O)O)OCC3 (stereo not drawn),0.0472 (inactive)
4,Nc1ncn([C@@H]2O[C@H](CO)[C@@H](O)[C@H]2O)c(=O)n1,-0.00199 (inactive)
5,Cc1ccccc1C(OCCN(C)C)c1ccccc1 (stereo not drawn),0.0116 (inactive) and 0.0357 (inactive)
6,Cc1ccc(C)c(OCCCC(C)(C)C(=O)O)c1,0.088 (inactive)
7,NC(=O)c1cnccn1,0.0474 (inactive)
8,CCCCCCNC(=O)n1cc(F)c(=O)[nH]c1=O,-0.00804 (inactive)
9,COC1=CC(=O)C[C@@H](C)[C@]12Oc1c(Cl)c(OC)cc(OC)c1C2=O,0.00636 (inactive)
10,Cc1ncc([N+](=O)[O-])n1CC(C)O (stereo not drawn),0.0129 (inactive)
11,N[C@@H](C(=O)N[C@@H]1C(=O)N2C(C(=O)O)=C(Cl)CS[C@H]12)c1ccccc1,-0.0279 (inactive)
12,CO[C@@]1(NC(=O)Cc2cccs2)C(=O)N2C(C(=O)O)=C(COC(N)=O)CS[C@@H]21,0.00869 (inactive)
13,OCCN1CCN(CCCN2c3ccccc3Sc3ccc(C(F)(F)F)cc32)CC1,-0.0356 (inactive)
14,CN(C)CCOC(c1ccc(Cl)cc1)c1ccccn1 (stereo not drawn),-0.0144 (inactive)
15,Cc1onc(-c2c(Cl)cccc2Cl)c1C(=O)N[C@@H]1C(=O)N2[C@@H]1SC(C)(C)[C@@H]2C(=O)O,-0.0106 (inactive)
16,COc1cc2nc(N(C)CCCNC(=O)C3CCCO3)nc(N)c2cc1OC (stereo not drawn),0.00335 (inactive)
17,NS(=O)(=O)c1cc(C2(O)NC(=O)c3ccccc32)ccc1Cl (stereo not drawn),0.0191 (inactive)
18,CN(C)CCc1c[nH]c2ccc(C[C@H]3COC(=O)N3)cc12,0.0342 (inactive)
19,Cc1ccc(-c2cc(C(F)(F)F)nn2-c2ccc(S(N)(=O)=O)cc2)cc1,-0.0385 (inactive)
20,CN[C@H]1CC[C@@H](c2ccc(Cl)c(Cl)c2)c2ccccc21,0.019 (inactive) and -0.2 (active)

row,Compound,log fold change Tl+ flux
1,O=S(=O)(O)CCS,0.0106 (inactive)
2,C/C=C/C(=O)N(CC)c1ccccc1C,0.00262 (inactive)
3,COc1ccc(OC)c(C(O)CNC(=O)CN)c1 (stereo not drawn),0.0391 (inactive)
4,Cn1cnc([N+](=O)[O-])c1Sc1ncnc2nc[nH]c12,0.0598 (inactive)
5,c1ccc2[nH]c(-c3cscn3)nc2c1,0.0186 (inactive)
6,CCCNCC(O)COc1ccccc1C(=O)CCc1ccccc1 (stereo not drawn),0.0285 (inactive)
7,NC(=O)N1c2ccccc2CC(=O)c2ccccc21,0.048 (inactive)
8,Cc1cn([C@H]2C[C@H](N=[N+]=[N-])[C@@H](CO)O2)c(=O)[nH]c1=O,0.022 (inactive)
9,CN(CCOc1ccc(CC2SC(=O)NC2=O)cc1)c1ccccn1 (stereo not drawn),-0.0105 (inactive) and 0.0261 (inactive)
10,COc1ccccc1OCC(O)COC(N)=O (stereo not drawn),0.0176 (inactive)
11,OC(CCN1CCCC1)(c1ccccc1)C1CCCCC1 (stereo not drawn),-0.0137 (inactive)
12,O=C1C(CCS(=O)c2ccccc2)C(=O)N(c2ccccc2)N1c1ccccc1 (stereo not drawn),0.0214 (inactive)
13,COC(=O)Nc1nc2ccc(C(=O)c3ccccc3)cc2[nH]1,0.008 (inactive)
14,CCn1cc(C(=O)O)c(=O)c2cc(F)c(N3CCN(C)CC3)cc21,0.067 (inactive)
15,CN1CCCC(n2nc(Cc3ccc(Cl)cc3)c3ccccc3c2=O)CC1 (stereo not drawn),0.0667 (inactive)
16,NCc1ccc(S(N)(=O)=O)cc1,-0.0456 (inactive)
17,Clc1ccc2c(c1)C(N1CCNCC1)=Nc1ccccc1O2,0.0256 (inactive)
18,CC(C)(C)NCC(O)COc1cccc2c1C[C@H](O)[C@H](O)C2 (stereo partly drawn),0.00485 (inactive)
19,NS(=O)(=O)c1cc2c(cc1Cl)NC=NS2(=O)=O,0.0443 (inactive)
